Compound activity as filed in PubChem.
Pf Dd2 inh: qHTS Primary assay for Inhibitors of Plasmodium falciparum Dd2 growth in vitro | P. falciparum Dd2 growth, SYBR Green, 72 h | Potency, µM (series often up to 28.9 µM), usual class: inhibitors | hit rate 4.3% among 120,000; active = well fitted inhibition curve with a large enough effect; also: nearly all actives have a fitted effect of over 65% in size
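Readout: SYBR Green fluorescence, 485 nm excitation, 535 nm emission, after ~16 h lysis at 37C. Before that, Dd2-infected red cells (2.5% hematocrit) grew 72 h with compound, 29 uM top final concentration.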
Each line names hits and unclear results; the compound was inactive in the other large screens. Only a selection was taken, and hits are over-represented in it overall.

c1cncc(-c2nc3ncccc3[nH]2)c1	none
COc1ccc(Cl)cc1NC(=O)c1sc2nc3c(cc2c1N)N1CCC3CC1	none
COC(=O)c1scc(-c2ccc(C)cc2)c1S(=O)(=O)Nc1ccc(F)cc1F	none
O=C(c1cccnc1OC1CCN(S(=O)(=O)c2cccc(F)c2)C1)N1CCOCC1 (stereo not drawn)	none
COc1ccccc1-c1nnc2n1C(C(=O)NCc1ccc(F)cc1)CC2 (stereo not drawn)	Pf Dd2 inh 4µM
COCCCNC(=O)c1ccc2c(c1)n(Cc1cccc(F)c1)c(=O)c1ccnn12	none
COc1ccc(OC2CN(Cc3ccc(F)cc3)C2)cc1	none
Cc1cccc(C(=O)N2CCCC(n3cc(-c4nc(C(C)C)no4)nn3)C2)c1 (stereo not drawn)	none
CNC(=O)c1ccc(CSc2nc3cccnc3n2Cc2cccc(F)c2)cc1	none
Cc1ccc(-n2nc(C)c(C(=O)NCCCN3CCN(c4ccc(F)cc4)CC3)c2-n2cccc2)cc1	none
Cc1sc2ccn(CC(C)C)c(=O)c2c1C(=O)O	none
CNc1nc(C(=O)N2CCC3(CCCN(CCOC)C3=O)C2)cs1 (stereo not drawn)	none
CCCC1=Nc2cc(C(=O)NCCc3ccc(OC)cc3OC)ccc2Sc2ccccc21	none
CC(C)Oc1cccc2c1c(NC(=O)C1CC(=O)N(C)C1)nn2Cc1ccccc1 (stereo not drawn)	none
CC(C)CNC(=O)N1CCC(c2nc(CCOCC3CCOCC3)no2)C1 (stereo not drawn)	none
Oc1ccccc1Nc1nc(-c2ccccc2)c2cc(Cl)ccc2n1	Pf Dd2 inh 5µM
Cc1nnc(N2CC[C@H](N3CCOCC3)[C@H](CCC(=O)O)C2)c2ccccc12	none
COc1ccc(C2(C(=O)N3CCC(n4cc(-c5nc(C)no5)nn4)CC3)CC2)cc1	Pf Dd2 inh 3.2µM
Cc1cc(C)nc(-n2nc(C)c3c2N(C)C(=O)CC3c2ccc(Cl)cc2)n1 (stereo not drawn)	none
CC1=C[C@@H](CN2CCC(C(N)=O)CC2)[C@H](C(C)C)C[C@H]1Cc1nnc(C)o1	none
O=C(c1ccccc1)N1Cc2[nH]cnc2C[C@H]1c1nc(-c2ccncc2)no1	Pf Dd2 inh 11µM
CCNC(=O)N1CCCCCC1CN1CCCC1 (stereo not drawn)	none
COc1cc(C2C(C(=O)Nc3ccc(C)cc3C)=C(C)Nc3nc(SCc4ccccc4)nn32)cc(OC)c1OC (stereo not drawn)	none
O=C(CN1C(=O)NC2(CCOCC2)C1=O)Nc1ccc(Cl)cc1F	none
CC1=C[C@@H](CNC(=O)COCC(=O)O)[C@H](C(C)C)C[C@H]1CC(=O)N1CCCC1	none
C[C@@H]1CN(C2CCN(Cc3cnn(C)c3C3CC3)CC2)C[C@H](C)O1	none
COc1ccc(Cl)cc1C(=O)N1CCC(Oc2ccc3c(cnn3CCC(=O)O)c2)CC1	none
COCC(=O)N1CCCN(C(=O)CSc2ccncc2)CC1	none
COc1ccc(C(=O)N[C@@H]2CCC[C@@H]2C(=O)NCCCn2cccn2)cc1	none
CCOC(=O)N1CCc2c(sc3c2c(=O)n(CCc2ccccc2)c(=O)n3CC(=O)Nc2ccccc2C)C1	none
CC1CCc2nn3ccn(CC(=O)Nc4cccc(Cl)c4)c(=O)c3c2C1 (stereo not drawn)	none
Cc1ccsc1C(=O)N1CC(c2nnc(-c3ccncc3)o2)C2(CCOCC2)C1 (stereo not drawn)	none
Cc1noc(C)c1CCC(=O)NCc1cc2n(n1)CCN(C(=O)N(C)C)C2	none
Cc1ccc(-n2c(SCC(=O)Nc3ccc4c(c3)OCO4)nc3c([nH]c4ccccc43)c2=O)cc1	Pf Dd2 inh 10µM
COCCN1C(=O)c2ccccc2C(C(=O)Nc2ccc3c(c2)OCCO3)C12CCCC2 (stereo not drawn)	none
CS(=O)(=O)N1C[C@@H]2CN(C(=O)NC3CCCC3)C[C@]2(C(=O)O)C1	none
O=c1oc2c3c(ccc2c2ccccc12)OCN(Cc1cccc(Cl)c1)C3	Pf Dd2 inh 10µM
Cc1csc(NC(=O)C2CC(=O)N(c3n[nH]c4cc(Br)ccc34)C2)n1 (stereo not drawn)	none
COc1ccccc1N1CCN(Cc2ccc(=O)n(C)c2)CC1	none
O=C(Nc1ccc(F)c(Cl)c1)N(Cc1ccc2c(c1)OCO2)C1CCN(Cc2ccccc2)CC1	Pf Dd2 inh 8.9µM
COc1cccc(NC(=O)CC2Oc3ccccc3NC2=O)c1 (stereo not drawn)	none
CCc1ccc2oc(C(=O)Nc3nc(-c4ccccc4)ns3)c(C)c2c1	none
Cc1ccc(C)c(NC(=O)CN2C(=O)COc3ccc(Cl)cc32)c1	none
COc1ccc(N2CCN(C(=O)CSc3nc(-c4ccccc4)no3)CC2)cc1	Pf Dd2 inh 2.82µM
O=C(Nc1ccc(C(F)(F)F)cc1)C1CCC(CNS(=O)(=O)c2cccc3nsnc23)CC1 (stereo not drawn)	Pf Dd2 inh 2.82µM
Cn1nc2n(c1=O)CCN(C(=O)c1cscn1)CC2	none
CCOc1ccc(CN2CCc3nc(Nc4ccc(OC)cc4OC)ncc3C2)cc1	none
Cc1nn2c(c1-c1ccccc1C(C)C)N(Cc1ccc3c(c1)CCO3)CCC2	Pf Dd2 inh 7.1µM
CCCSc1nnc2n(-c3ccc(OC)cc3)c(=O)c3c4c(sc3n12)COC(C(C)C)C4 (stereo not drawn)	Pf Dd2 inh 10µM
COc1ccc(C(=O)N[C@@H]2CN(c3ncccn3)C[C@H]2CN(C)C)cc1F	none
CCc1ccc(CNC(=O)C2CCCN(c3nnc(C)c4c(C)n(-c5ccccc5)nc34)C2)cc1 (stereo not drawn)	none
O=C(Cc1ccccn1)N1CCCC(c2nn(-c3ccc(F)cc3)c(=O)[nH]2)C1 (stereo not drawn)	none
CC(C)CC(=O)N1C(C(=O)NCC2CCCO2)COC12CCC(C)CC2 (stereo not drawn)	none
Cc1cc(F)ccc1-c1[nH]nc2ncc(-c3ccsc3)nc12	none
COCCCNc1nc2c(-c3ccccc3)nnn2c2ccccc12	Pf Dd2 inh 7.94µM
Cc1ccc(CN2CCN(C(=O)C3Cn4cccc4C(=O)N3Cc3cccnc3)CC2)cc1 (stereo not drawn)	Pf Dd2 inh 13µM
COc1ccc(-c2noc(-c3cccn3CC(=O)NCCc3ccccc3)n2)cc1F	Pf Dd2 inh 0.25µM
CCN(CC)C(=O)C1CCN(S(=O)(=O)c2c(C)noc2/C=C/c2cccc(OC)c2)CC1	none
Cn1cc(CNc2ccc(-c3nc(-c4cccc(C(F)(F)F)c4)no3)cn2)cn1	none
CC(=O)c1ccc(NC(=O)c2cc3sccc3n2Cc2ccc(F)cc2)cc1	none
CC1Oc2ccc(NC(=O)c3c(F)cccc3F)cc2CN(Cc2ccccc2F)C1=O (stereo not drawn)	none
COC[C@@H]1[C@@H](NC(=O)c2ccc3c(c2)ncn3C)[C@@H]2CCO[C@H]12	none
CCOc1ccc(NC(=O)Cn2cc(C(=O)c3ccc(C)c(C)c3)c(=O)c3cc(OC)c(OC)cc32)cc1	none
C#CCN(C)C(=O)C[C@@H]1c2nc(-c3cccnc3)sc2C[C@@H]2[C@](C)(CO)[C@H](O)CC[C@]21C	none
